Data reported in article PMC7826789 (International Journal of Molecular Sciences, 2021).

`Cn1ccc2ncnc(Oc3ccc(NC(=O)Nc4ccccc4)cc3)c21` [TPKI-69] was tested, and the Kinases covered (PDGFRB) was “PDGFRB”.
`Cc1c(Cn2ccn3c(=O)nc(N4CCOCC4)cc23)cccc1C(F)(F)F` [GSK2336394] was tested, and the Kinases covered (PIK3CB) was “PIK3CB”.
With `CC(C)N1CC(=O)N(C)c2cnc(Nc3cccc(S(=O)(=O)CCN4CCOCC4)c3)nc21` [BI00009348] the Kinases covered (PIK3CG) was “PIK3CG”.
With `CC(C)N1CCN(Cc2cnc(-c3cc(-c4cccc5[nH]ccc45)cc4[nH]ncc34)o2)CC1` [GSK2269557] the Kinases covered (PIK3CD) was “PIK3CD”.
`CN(C)C(=O)/C(C#N)=C/c1ccc(-c2nc3cnc4[nH]ccc4c3n2C2CCCCC2)o1` [FM-381] was tested, and the Kinases covered (PIK3C2G) was “PIK3C2G”.
`NS(=O)(=O)c1cccc(-c2ccc3nccc(-c4cccc(S(N)(=O)=O)c4)c3c2)c1` [GW867253] was tested, and the Kinases covered (PI4KB) was “PI4KB” and the Kinases covered (PIK3CG) was “PIK3CG”.
`O=c1cc(N2CCOCC2)nc2n(Cc3ccccc3F)ccn12` [GSK2297428] was tested, and the Kinases covered (PIK3C3) was “PIK3C3”.
With `COc1cc2ncn(-c3cc(O[C@H](C)c4ccccc4Cl)c(C(N)=O)s3)c2cc1OC` [GSK237701A] the Kinases covered (PDGFRB) was “PDGFRB”.
With `CNc1nc(-c2ccc3c(N)n[nH]c3c2)cc(N2C[C@@H](C(=O)Nc3ccccc3)CC[C@H]2C)n1` [GSK2298859] the Kinases covered (PDPK1) was “PDPK1”.
`CC[C@@H]1CO[C@H](C(=O)Nc2ccccc2)CN1c1cc(-c2ccc3c(N)n[nH]c3c2)nc(NC)n1` [GSK2376236] was tested, and the Kinases covered (PDPK1) was “PDPK1”.
With `Cc1c(Cn2c(C)nn3c(=O)cc(N4CCO[C@H](C)C4)nc23)cccc1C(F)(F)F` [GSK2373690] the Kinases covered (PIK3CB) was “PIK3CB” and the Kinases covered (PIK3CG) was “PIK3CG”.
With `O=C(Nc1ccccc1)Nc1cccc(Oc2ccc3nccn3n2)c1` [TPKI-39] the Kinases covered (PDGFRB) was “PDGFRB”.
`Cc1ccc(NC(=O)Nc2ccccc2F)cc1-c1ccc(C(=O)Nc2ccncc2)cc1` [GSK1398477] was tested, and the Kinases covered (PDGFRB) was “PDGFRB”.
With `Cc1c(Cn2c(C)c(C)n3c(=O)cc(N4CCOCC4)nc23)cccc1C(F)(F)F` [GSK2328680] the Kinases covered (PIK3CB) was “PIK3CB”.
With `CNS(=O)(=O)c1ccc(N(C)C)c(Nc2ncnc3cc(OC)c(OC)cc23)c1` [GSK114] the Kinases covered (PDGFRB) was “PDGFRB”.
With `COc1ccc(-c2cc3c(C)nc(N)nc3n([C@H]3CC[C@H](OCCO)CC3)c2=O)cn1` [PFE-PKIS 29] the Kinases covered (PI4KB) was “PI4KB”, the Kinases covered (PIK3C2B) was “PIK3C2B” and the Kinases covered (PIK3C2G) was “PIK3C2G”. For the same molecule, the Kinases covered (PIK3CB) was “PIK3CB” and the Kinases covered (PIK3CD) was “PIK3CD”.
In the case of `COc1cc2c(cc1OC)C(=C(Nc1ccccc1)c1cccc(CN)c1)C(=O)N2` [BIBF0846CL], the Kinases covered (PDGFRB) is reported as “PDGFRB”.
`FC1=CC(C3=NC2=CC(OC)=C(OC)C=C2C(N[C@H]4[C@H]([C@](C)(O)C)CNC4)=N3)=C(O)C=C1.Cl.Cl` [CCT241533] was tested, and the Kinases covered (PHK) was “PHK”.
For `COc1ncc(-c2cc(-c3ncc(CN4C[C@@H](C)O[C@@H](C)C4)o3)c3cn[nH]c3c2)cc1NS(C)(=O)=O` [GSK2292767], the Kinases covered (PIK3CD) was “PIK3CD”.
With `Cc1nnc(-c2ccc3occ(-c4ccc(S(C)=O)cc4)c3c2)[nH]1` (stereo not drawn) [TPKI-85] the Kinases covered (PIK3C3) was “PIK3C3”.
For `CC(C)C(=O)N[C@@H]1CCN(C(=O)Nc2nc3c(s2)-c2nc(-c4ccccc4Cl)ncc2CC3)C1` [BI00047804], the Kinases covered (PIK3CG) was “PIK3CG”.
With `COc1ccc(-c2cc3c(C)nc(N)nc3n([C@H]3CC[C@H](O)CC3)c2=O)cn1` [PFE-PKIS 40] the Kinases covered (PI4KB) was “PI4KB”, the Kinases covered (PIK3C2B) was “PIK3C2B” and the Kinases covered (PIK3C2G) was “PIK3C2G”. For the same molecule, the Kinases covered (PIK3CB) was “PIK3CB”, the Kinases covered (PIK3CD) was “PIK3CD” and the Kinases covered (PIK3CG) was “PIK3CG”.
